Experimental data published in PubChem BioAssay AID1789 (The Scripps Research Institute Molecular Screening Center, 2009).
About 2,700 (0.93%) of roughly 290,000 compounds were called active. Shown is part of a subset that was picked to be rich in actives. Unmarked numbers belong to inactive results.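 The calls were made as follows: active = inhibition above the screen-wide mean plus 3 SD, computed separately per campaign (cut at about 16% in these data); inactive = the rest.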

System: Heat shock protein HSP 90 (rabbit reticulocyte lysate; luciferase refolding)
Assay: inhibitors of HSP90 chaperone activity – cell lysate, luminescence, primary screen (AID 1789);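 also: 0% = DMSO wells and 100% = 60 µM geldanamycin wells; inhibitors lower the luminescence because luciferase stays unfolded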
Conditions: 3 h, at 5.6 µM, active compounds read high

Which inhibition does the source give for O=C(OCC(=O)c1c[nH]c2ccccc12)c1cccc(O)c1 here?
The inhibition was -4.88%.

With COc1cc(/C=N/NC(=O)c2cc(C)n(-c3ccc(F)cc3)c2C)cc(OC)c1O as the compound, how does the inhibition read?
The inhibition was 6.31%.

Which inhibition does the source give for O=C(OCc1ccc(-c2ccccc2)cc1)c1cccc(O)c1 here?
Its inhibition is 18.4% (active).

Cc1ccc2nc(-c3ccc(Br)cc3)cn2c1 was tested. Which inhibition did it give?
The inhibition was 75.1% (active).

Cc1cc(N2CCOCC2)nc(-c2ccc(Br)cc2)n1 was tested. Which inhibition did it give?
The inhibition was 7.23%.

For Cc1cccc(-c2c(NC(=O)c3ccco3)oc3ccc(Cl)cc3c2=O)c1, which inhibition is on record?
The inhibition was 3.25%.

With COc1ccc(/C=N/OCC(=O)N(Cc2ccccc2)c2ccccc2C(=O)O)cc1 as the compound, how does the inhibition read?
Its inhibition is -2.76%.

Which inhibition does the source give for COc1ccc(Nc2ncnc3sc(-c4ccccc4)cc23)c(OC)c1 here?
The inhibition was -1.63%.

How did the inhibition turn out when c1ccc(-c2noc(-c3cccs3)n2)nc1 was run?
The inhibition was 21.2% (active).

For CCCOc1ccccc1C(=O)NCCCC(=O)O, which inhibition is on record?
The inhibition was 1.45%.

CCc1ccc(Nc2ncc3c(n2)CC(c2ccco2)CC3=O)cc1 (centres undefined) was tested. Which inhibition did it give?
Its inhibition is 22% (active).

With Cc1ccc(-c2cn3cc(C)ccc3n2)cc1 as the compound, how does the inhibition read?
The inhibition was 84.1% (active).

CN1CCN(S(=O)(=O)c2cccc(C(=O)O)c2)CC1 was tested. Which inhibition did it give?
The inhibition was -1.11%.

Which inhibition does the source give for COc1ccc(Cl)cc1NC(=O)Cn1nc(-c2ccc(C)cc2)n(C)c1=S here?
The inhibition was 17.9% (active).

How did the inhibition turn out when O=C(CSc1cccc[n+]1[O-])c1ccc(-c2ccccc2)cc1 was run?
Its inhibition is -3.2%.

How did the inhibition turn out when O=C(CN1C(=O)c2ccccc2S1(=O)=O)NC1CCCCC1 was run?
The inhibition was 0.8%.

With Oc1cccc(/C=N/Nc2ccc(Cl)nn2)c1O as the compound, how does the inhibition read?
The inhibition was 5.19%.

How did the inhibition turn out when CC(=O)Oc1ccc(-c2nc3c(C)cccc3c(=O)o2)cc1 was run?
Its inhibition is -3.74%.

How did the inhibition turn out when Cc1cccc(NC(=O)c2cccc(C(=O)Nc3cccc(C)c3C)n2)c1C was run?
The inhibition was -2.8%.

O=C(Cc1ccsc1)N1CCN(S(=O)(=O)c2cc(C(F)(F)F)cc(C(F)(F)F)c2)CC1 was tested. Which inhibition did it give?
Its inhibition is -2.85%.

How did the inhibition turn out when CCOc1ccc(S(=O)(=O)N2CCCC(C(=O)N3CCC(C(N)=O)CC3)C2)cc1Cl (centres undefined) was run?
The inhibition was -3.03%.

CCn1cc(/C=C(\NC(=O)c2ccc(C)cc2)C(=O)NCCN2CCOCC2)c2ccccc21 was tested. Which inhibition did it give?
The inhibition was 3.27%.

For CCOC(=O)c1ccc(NC(=O)c2ccc(NC(=O)C3CCCO3)cc2)cc1 (centres undefined), which inhibition is on record?
The inhibition was -2.21%.

For O=C(c1ccc(Br)o1)N1CCN(CCOc2ccccc2)CC1, which inhibition is on record?
Its inhibition is -4.13%.

How did the inhibition turn out when Cc1nc([N+](=O)[O-])cn1CC(=O)Nc1ccc(Cl)cc1 was run?
Its inhibition is -5.8%.

With COc1cc2c(C(=O)O)c(C)n(C)c2c2ccccc12 as the compound, how does the inhibition read?
Its inhibition is 1.04%.

Cn1cc([N+](=O)[O-])c(C(=O)Nc2cnn(Cc3ccc(F)cc3)c2)n1 was tested. Which inhibition did it give?
The inhibition was -0.28%.

Which inhibition does the source give for CCOc1cccc(/C=C/c2ccc3ccccc3n2)c1OC(C)=O here?
The inhibition was 11.8%.

CC(C)Cn1cnc2c1c(=O)n(CC(=O)NN)c(=O)n2Cc1ccccc1 was tested. Which inhibition did it give?
The inhibition was -0.47%.

For COc1ccc(NC(=O)C/C(C)=N/NC(=O)c2cnccn2)cc1Cl, which inhibition is on record?
Its inhibition is -1.56%.

CCCCNC(=O)Nc1c(C)cc(SC#N)cc1C was tested. Which inhibition did it give?
Its inhibition is 36.7% (active).

For COc1cc(CNC2CCCCC2)c(Br)cc1OC1CCCC1, which inhibition is on record?
The inhibition was 35.2% (active).

With O=C(Nc1ccccc1Cl)NC1(C(=O)N2CCOCC2)CCCCC1 as the compound, how does the inhibition read?
Its inhibition is 0.58%.

Which inhibition does the source give for C=CCN(C(=O)Nc1ccc2c(c1)nc(C)n2C)c1ccccc1 here?
The inhibition was 2.61%.

How did the inhibition turn out when C=CCSc1nsc(NC(=O)Nc2cccc(C(C)=O)c2)n1 was run?
The inhibition was -1.06%.

Which inhibition does the source give for c1ccc(-c2ccc3c(c2)NC(C2Nc4cc(-c5ccccc5)ccc4O2)O3)cc1 (centres undefined) here?
The inhibition was 52.5% (active).

CN(C)c1ccc(-n2cccc2/C=C2/SC(=Nc3ccc(F)cc3)NC2=O)cc1 was tested. Which inhibition did it give?
Its inhibition is -2.27%.

With CC(C)Nc1ccc(-n2nc3ccccc3[n+]2[O-])cc1 as the compound, how does the inhibition read?
The inhibition was 20.2% (active).

Which inhibition does the source give for C/C(=N\NC(=O)Cc1ccc(Cl)cc1)c1ccccn1 here?
Its inhibition is 1.95%.

For COCc1cc(=O)[nH]c(-c2ccc(C(F)(F)F)cc2)n1, which inhibition is on record?
The inhibition was -1.15%.

Which inhibition does the source give for CC(NCc1cccs1)C(=O)Nc1cc(Cl)cc(Cl)c1 (centres undefined) here?
Its inhibition is 3.33%.

With COc1ccccc1CN1CCCC(N2CCN(c3ccc(F)cc3)CC2)C1 (centres undefined) as the compound, how does the inhibition read?
The inhibition was -1.44%.

Which inhibition does the source give for CN(C)c1ccc(C2N(C)C(=O)c3ccccc3N2C)cc1 (centres undefined) here?
Its inhibition is 4.78%.

Which inhibition does the source give for CCN(CC)CCN1C(=O)C(=O)/C(=C(/O)c2cnn(-c3ccccc3)c2C)C1c1cccs1 (centres undefined) here?
The inhibition was 33.3% (active).

For Cc1csc(NC(=O)CSc2nc(=O)cc(N)n2-c2ccc(F)cc2)n1, which inhibition is on record?
The inhibition was -4.86%.

With COc1ccc(-c2cn3cccnc3n2)cc1 as the compound, how does the inhibition read?
Its inhibition is 0%.

With COc1cc(NS(=O)(=O)c2ccc3ccccc3c2)c2ncccc2c1 as the compound, how does the inhibition read?
The inhibition was 17.1% (active).

How did the inhibition turn out when Cc1ccnc(N2C(=O)c3ccccc3C2Nc2ccc3c(c2)OCCO3)c1 (centres undefined) was run?
The inhibition was 1.87%.

How did the inhibition turn out when COc1cc(/C=N/Nc2nn3cnnc3c3ccccc23)cc(OC)c1OC was run?
Its inhibition is -1.69%.

With Cc1ccc(NC(=O)C(=O)NCc2ccco2)c(C)c1 as the compound, how does the inhibition read?
Its inhibition is -1.76%.

For C=CCn1c(C)cc(C(=O)CN2C(=O)c3ccccc3C2=O)c1C, which inhibition is on record?
The inhibition was -0.12%.

O=C(NCCCN1CCCC1=O)C(=O)NCC1OCCN1S(=O)(=O)c1ccc(Br)cc1 (centres undefined) was tested. Which inhibition did it give?
The inhibition was -3.67%.

Which inhibition does the source give for O=C(Nn1cnc2ccccc2c1=O)c1ccccc1 here?
Its inhibition is -3.95%.

With COc1ccc(-n2c(C)cc(C(=O)CN3C(=O)NC4(CCc5ccccc54)C3=O)c2C)cc1 (centres undefined) as the compound, how does the inhibition read?
The inhibition was 2.66%.

With COc1ccc(N2CCN(C(=O)C3CCN(C(=O)c4ccccc4Cl)CC3)CC2)cc1 as the compound, how does the inhibition read?
The inhibition was 1.46%.

Which inhibition does the source give for COc1ccc2c(c1)C(NS(=O)(=O)OCC(Cl)(Cl)Cl)CCC2 (centres undefined) here?
Its inhibition is -3.42%.

Cc1cc(C2=NNC(=Nc3ccc(S(=O)(=O)N4CCOCC4)cc3)SC2)c(C)n1CC1CCCO1 (centres undefined) was tested. Which inhibition did it give?
Its inhibition is 1.56%.

O=C(Nc1nc2ccccc2s1)c1ccc2c(c1)OCO2 was tested. Which inhibition did it give?
Its inhibition is 21.8% (active).

With Cc1ccc(C(=O)OC(C)CN2CCOCC2)cc1 (centres undefined) as the compound, how does the inhibition read?
Its inhibition is -4.23%.

How did the inhibition turn out when CC(=O)Oc1ccc2c(c1)C(=O)c1ccccc1C2=O was run?
Its inhibition is 4.58%.

For O=C(NC1CCCC1)C(c1c(F)cccc1Cl)N(C(=O)c1csnn1)C1CC1 (centres undefined), which inhibition is on record?
Its inhibition is -3.16%.

Cc1sc2ncn(CC(=O)NCCCC(=O)N3CCN(c4ccccc4F)CC3)c(=O)c2c1C was tested. Which inhibition did it give?
Its inhibition is -3.37%.

For COc1ccc2[nH]c(=O)c(CN(Cc3cccnc3)S(=O)(=O)c3ccccc3F)cc2c1, which inhibition is on record?
Its inhibition is 1.17%.

How did the inhibition turn out when COc1ccccc1CNS(=O)(=O)c1c(C)[nH]c(C)c1C(=O)N1CCCCC1 was run?
The inhibition was -3%.
